The supplement of paper PMC11732987, “Enantioselective OTUD7B fragment discovery through chemoproteomics screening and high-throughput optimisation” (Communications Chemistry, 2025)

Key:
Experiment in all cases: log2 ratio of Biotin-Ahx-Ub-VS probe labelling (fragment/DMSO); higher = less target engagement (more negative = stronger competition), active = hit call of the paper (q ≤ 0.05, log2 ratio ≤ -1)
Settings in all cases: compound concentration: 200 uM; treatment time: 3 h
USP19 = target: T1, USP19 (UniProt O94966)
T1 sequence (whole entry): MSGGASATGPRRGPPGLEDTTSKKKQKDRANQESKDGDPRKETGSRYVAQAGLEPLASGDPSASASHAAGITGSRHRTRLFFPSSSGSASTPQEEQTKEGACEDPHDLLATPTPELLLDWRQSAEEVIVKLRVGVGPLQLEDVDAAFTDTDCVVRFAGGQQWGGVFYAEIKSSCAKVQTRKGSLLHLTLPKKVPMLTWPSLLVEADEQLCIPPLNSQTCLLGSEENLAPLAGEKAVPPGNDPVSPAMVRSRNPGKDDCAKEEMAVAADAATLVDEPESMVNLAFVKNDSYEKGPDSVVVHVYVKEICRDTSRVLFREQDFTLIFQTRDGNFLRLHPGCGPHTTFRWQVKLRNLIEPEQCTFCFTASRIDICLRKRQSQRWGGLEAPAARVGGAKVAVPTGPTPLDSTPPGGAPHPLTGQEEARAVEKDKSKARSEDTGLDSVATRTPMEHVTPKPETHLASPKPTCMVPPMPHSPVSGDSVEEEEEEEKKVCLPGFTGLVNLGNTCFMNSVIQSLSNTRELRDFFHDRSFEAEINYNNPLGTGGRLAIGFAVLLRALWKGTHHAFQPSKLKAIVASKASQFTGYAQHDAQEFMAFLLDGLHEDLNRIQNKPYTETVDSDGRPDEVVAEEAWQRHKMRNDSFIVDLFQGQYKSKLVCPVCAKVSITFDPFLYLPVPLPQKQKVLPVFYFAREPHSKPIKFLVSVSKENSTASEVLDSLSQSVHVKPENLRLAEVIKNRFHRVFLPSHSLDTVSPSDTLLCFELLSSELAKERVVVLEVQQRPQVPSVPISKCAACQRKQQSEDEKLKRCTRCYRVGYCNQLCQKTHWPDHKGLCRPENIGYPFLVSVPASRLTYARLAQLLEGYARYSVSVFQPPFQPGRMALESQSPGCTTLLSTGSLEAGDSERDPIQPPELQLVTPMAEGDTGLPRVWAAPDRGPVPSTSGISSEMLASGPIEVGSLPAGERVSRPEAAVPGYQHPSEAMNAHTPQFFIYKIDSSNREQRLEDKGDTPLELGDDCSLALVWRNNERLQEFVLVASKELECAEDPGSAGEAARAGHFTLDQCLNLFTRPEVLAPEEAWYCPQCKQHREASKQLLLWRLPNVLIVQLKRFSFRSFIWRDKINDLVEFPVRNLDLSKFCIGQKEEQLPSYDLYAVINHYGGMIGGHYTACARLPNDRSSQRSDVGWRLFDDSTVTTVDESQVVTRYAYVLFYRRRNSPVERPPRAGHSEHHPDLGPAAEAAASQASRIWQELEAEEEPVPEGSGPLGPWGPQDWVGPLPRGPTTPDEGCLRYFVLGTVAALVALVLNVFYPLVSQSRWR
Outline: (§1)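 The table lists average log2 ratios of fragment over vehicle, from an unpaired t-test on global-median-normalised Spectronaut label-free quantities. Proteins with ≥2 unique peptides were used. Samples were HEK293T lysate (495 µg) treated in triplicate with fragment at 200 µM or vehicle for 3 h, then with Biotin-Ahx-Ub-VS (0.5 µM final) for 1 h, with labelled DUBs NeutrAvidin-enriched and run by diaPASEF LC-MS/MS.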

USP22 = target: T2, USP22 (UniProt Q9UPT9)
T2 sequence (whole entry): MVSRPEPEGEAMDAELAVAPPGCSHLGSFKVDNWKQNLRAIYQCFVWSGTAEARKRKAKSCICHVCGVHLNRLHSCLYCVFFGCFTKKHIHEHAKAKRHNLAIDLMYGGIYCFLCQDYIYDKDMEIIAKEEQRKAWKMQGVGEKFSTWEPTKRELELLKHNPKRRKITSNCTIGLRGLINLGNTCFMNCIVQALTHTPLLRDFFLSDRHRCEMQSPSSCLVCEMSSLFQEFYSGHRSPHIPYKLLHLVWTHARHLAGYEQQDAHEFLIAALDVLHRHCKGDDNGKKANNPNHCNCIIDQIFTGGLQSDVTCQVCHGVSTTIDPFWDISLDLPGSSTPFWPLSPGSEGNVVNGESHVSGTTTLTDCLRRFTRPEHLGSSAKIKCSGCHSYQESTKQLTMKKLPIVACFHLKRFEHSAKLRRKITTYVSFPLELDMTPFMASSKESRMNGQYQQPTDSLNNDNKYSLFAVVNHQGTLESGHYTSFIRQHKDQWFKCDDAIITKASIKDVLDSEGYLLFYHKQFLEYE
Outline: as §1

USP24 = USP24 (UniProt Q9UPU5)
Outline: as §1

USP25 = target: T3, USP25 (UniProt Q9UHP3)
T3 sequence (whole entry): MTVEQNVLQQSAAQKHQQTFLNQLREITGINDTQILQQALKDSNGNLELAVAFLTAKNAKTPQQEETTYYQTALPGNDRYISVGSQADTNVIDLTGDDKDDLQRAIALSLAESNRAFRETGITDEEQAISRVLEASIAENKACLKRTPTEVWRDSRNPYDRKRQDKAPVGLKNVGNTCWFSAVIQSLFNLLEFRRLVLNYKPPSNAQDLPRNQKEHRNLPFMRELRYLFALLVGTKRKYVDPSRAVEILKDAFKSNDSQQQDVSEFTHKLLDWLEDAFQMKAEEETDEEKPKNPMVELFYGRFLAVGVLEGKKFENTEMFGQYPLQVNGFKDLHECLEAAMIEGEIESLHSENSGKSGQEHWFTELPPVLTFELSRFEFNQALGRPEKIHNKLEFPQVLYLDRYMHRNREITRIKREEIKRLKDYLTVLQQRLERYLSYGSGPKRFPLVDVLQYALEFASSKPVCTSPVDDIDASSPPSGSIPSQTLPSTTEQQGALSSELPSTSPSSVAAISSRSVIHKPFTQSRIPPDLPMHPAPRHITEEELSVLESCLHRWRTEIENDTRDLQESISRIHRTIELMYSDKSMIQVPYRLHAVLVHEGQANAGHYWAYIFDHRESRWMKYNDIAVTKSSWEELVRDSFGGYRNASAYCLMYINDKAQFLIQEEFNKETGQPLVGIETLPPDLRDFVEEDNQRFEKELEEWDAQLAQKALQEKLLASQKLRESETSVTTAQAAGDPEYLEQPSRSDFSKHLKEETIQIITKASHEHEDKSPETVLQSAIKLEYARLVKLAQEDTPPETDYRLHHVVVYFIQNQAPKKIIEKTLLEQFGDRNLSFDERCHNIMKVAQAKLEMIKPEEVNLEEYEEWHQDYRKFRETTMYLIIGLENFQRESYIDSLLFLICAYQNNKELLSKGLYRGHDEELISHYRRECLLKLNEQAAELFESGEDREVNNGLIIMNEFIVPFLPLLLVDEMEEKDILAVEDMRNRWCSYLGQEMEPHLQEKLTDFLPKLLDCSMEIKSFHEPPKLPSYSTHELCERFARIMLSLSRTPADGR
Outline: as §1

USP28 = target: T4, USP28 (UniProt Q96RU2)
T4 sequence (whole entry): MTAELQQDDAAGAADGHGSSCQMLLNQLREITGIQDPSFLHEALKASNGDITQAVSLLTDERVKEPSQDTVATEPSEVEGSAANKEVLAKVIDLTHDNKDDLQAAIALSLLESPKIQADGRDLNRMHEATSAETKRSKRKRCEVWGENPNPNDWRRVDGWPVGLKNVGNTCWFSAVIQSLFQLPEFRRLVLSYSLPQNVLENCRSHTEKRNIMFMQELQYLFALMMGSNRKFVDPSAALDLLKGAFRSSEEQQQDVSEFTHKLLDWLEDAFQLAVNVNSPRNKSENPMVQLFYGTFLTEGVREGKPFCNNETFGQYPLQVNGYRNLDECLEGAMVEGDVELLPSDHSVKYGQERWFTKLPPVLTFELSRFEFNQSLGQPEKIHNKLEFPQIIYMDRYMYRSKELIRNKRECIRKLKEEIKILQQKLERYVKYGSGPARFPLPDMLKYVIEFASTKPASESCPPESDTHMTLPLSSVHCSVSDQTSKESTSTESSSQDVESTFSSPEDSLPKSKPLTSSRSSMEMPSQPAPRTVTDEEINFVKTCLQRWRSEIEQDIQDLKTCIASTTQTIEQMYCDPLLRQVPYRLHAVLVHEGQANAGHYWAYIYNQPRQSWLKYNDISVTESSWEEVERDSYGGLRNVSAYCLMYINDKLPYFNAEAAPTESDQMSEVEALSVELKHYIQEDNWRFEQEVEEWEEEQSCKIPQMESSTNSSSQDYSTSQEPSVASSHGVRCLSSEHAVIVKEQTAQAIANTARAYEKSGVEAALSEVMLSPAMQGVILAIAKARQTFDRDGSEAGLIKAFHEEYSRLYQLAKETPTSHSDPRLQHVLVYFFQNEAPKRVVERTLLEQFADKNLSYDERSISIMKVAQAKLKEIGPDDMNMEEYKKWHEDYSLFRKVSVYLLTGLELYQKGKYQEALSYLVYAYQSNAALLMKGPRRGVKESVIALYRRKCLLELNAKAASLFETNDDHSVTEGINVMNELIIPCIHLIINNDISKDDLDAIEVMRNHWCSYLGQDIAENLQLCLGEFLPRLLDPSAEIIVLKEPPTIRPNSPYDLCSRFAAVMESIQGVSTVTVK
Outline: as §1

Measured: log2 ratio of Biotin-Ahx-Ub-VS probe labelling

Sequence of USP24 (Q9UPU5 whole entry): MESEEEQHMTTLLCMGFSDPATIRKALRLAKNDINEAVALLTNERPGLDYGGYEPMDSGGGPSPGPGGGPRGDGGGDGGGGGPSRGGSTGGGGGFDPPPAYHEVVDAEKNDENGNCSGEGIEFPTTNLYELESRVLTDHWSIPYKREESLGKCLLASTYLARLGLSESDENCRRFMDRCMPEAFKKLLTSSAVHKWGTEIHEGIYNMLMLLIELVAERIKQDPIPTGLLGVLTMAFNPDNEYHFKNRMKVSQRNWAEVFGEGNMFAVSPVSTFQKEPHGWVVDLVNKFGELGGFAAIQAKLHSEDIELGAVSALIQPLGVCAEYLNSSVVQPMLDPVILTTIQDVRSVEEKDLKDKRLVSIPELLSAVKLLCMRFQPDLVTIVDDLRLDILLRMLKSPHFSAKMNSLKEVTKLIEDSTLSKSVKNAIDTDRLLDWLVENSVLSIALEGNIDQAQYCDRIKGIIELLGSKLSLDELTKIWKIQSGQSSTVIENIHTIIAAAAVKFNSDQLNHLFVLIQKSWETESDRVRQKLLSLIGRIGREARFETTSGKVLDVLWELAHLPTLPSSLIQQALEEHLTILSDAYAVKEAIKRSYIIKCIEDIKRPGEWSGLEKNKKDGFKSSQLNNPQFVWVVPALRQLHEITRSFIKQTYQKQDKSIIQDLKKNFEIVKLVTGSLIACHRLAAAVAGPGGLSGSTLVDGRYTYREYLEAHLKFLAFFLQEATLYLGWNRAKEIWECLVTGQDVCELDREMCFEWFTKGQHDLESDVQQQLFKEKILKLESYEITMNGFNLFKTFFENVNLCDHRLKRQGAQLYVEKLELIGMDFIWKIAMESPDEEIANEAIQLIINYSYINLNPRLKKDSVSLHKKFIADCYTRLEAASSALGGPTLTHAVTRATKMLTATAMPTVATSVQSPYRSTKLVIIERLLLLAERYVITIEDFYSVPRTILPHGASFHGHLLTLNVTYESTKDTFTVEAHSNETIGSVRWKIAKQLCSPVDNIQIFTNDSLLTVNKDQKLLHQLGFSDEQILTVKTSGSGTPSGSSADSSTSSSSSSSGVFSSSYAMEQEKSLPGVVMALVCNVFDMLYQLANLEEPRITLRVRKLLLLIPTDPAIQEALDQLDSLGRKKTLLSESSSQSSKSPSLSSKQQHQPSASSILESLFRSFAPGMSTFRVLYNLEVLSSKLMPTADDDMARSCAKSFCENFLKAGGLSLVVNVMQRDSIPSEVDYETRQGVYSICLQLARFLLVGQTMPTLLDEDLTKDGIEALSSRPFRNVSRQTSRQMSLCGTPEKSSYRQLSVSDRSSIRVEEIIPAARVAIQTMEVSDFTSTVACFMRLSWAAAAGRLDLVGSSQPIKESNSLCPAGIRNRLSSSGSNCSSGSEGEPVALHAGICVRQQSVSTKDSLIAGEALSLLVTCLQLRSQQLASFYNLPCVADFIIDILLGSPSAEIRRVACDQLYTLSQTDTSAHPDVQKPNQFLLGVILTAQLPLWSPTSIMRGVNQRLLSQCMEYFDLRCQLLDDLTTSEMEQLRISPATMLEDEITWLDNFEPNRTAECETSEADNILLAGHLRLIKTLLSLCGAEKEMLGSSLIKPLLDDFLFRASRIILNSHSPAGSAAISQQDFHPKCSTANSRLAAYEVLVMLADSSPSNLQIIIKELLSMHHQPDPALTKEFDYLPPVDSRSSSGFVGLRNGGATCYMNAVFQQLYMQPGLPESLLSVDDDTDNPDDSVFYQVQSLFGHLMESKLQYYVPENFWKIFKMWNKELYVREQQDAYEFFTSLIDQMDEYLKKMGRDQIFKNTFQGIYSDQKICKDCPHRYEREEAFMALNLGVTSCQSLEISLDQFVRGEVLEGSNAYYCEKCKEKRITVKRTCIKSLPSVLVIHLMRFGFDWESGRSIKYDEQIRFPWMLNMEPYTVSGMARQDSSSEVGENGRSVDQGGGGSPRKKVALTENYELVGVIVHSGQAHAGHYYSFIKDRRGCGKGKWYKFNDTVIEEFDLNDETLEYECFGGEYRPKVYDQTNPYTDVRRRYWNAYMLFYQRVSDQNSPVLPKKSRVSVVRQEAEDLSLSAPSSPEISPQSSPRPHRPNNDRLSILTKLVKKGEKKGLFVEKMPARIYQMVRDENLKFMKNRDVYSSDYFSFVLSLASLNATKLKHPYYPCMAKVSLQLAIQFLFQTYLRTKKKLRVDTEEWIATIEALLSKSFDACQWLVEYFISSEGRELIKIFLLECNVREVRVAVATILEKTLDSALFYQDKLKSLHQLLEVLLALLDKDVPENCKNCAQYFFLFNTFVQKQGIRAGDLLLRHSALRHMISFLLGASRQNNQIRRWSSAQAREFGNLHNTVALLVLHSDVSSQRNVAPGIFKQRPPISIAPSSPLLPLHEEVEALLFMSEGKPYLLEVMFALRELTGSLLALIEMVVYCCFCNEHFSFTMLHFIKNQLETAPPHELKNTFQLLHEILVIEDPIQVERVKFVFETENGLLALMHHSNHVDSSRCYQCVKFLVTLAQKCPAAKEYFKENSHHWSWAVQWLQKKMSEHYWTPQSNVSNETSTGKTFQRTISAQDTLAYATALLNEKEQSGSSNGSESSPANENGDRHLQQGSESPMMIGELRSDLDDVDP

Cc1cc(C2CCCN2C(=O)CCl)nn1C.Cl (stereo not given)
inactive: USP19 -0.282 | USP22 -0.312 | USP24 -0.202 | USP25 -0.257 | USP28 -0.271
